Structures can show the parent of a compound that is named as a salt. ± gives the standard deviation of the averaged measurements.
system: Klebsiella pneumoniae NCTC-13439; assay: percent growth inhibition of drug alone vs DMSO control; higher = more growth inhibition; conditions: antibiotic (0.125x MIC): none (0.1% DMSO); 20 µM

| SMILES | percent growth inhibition of drug alone |
| --- | --- |
| Cc1c(F)c(N2CCNC(C)C2)cc2c1c(=O)c(C(=O)O)cn2C1CC1 (configuration not stated) [Grepafloxacin] | 23.5 ± 9.9% |
| C#C[C@]1(OC(C)=O)CC[C@H]2[C@@H]3CCC4=CC(=NO)CC[C@@H]4[C@H]3CC[C@@]21CC (mixture of isomers) [Norgestimate] | -14.2 ± 4.9% |
| NC(=O)N/N=C/c1ccc([N+](=O)[O-])o1 [Nitrofural] | 11.8 ± 8.7% |
| COc1ccc(OC)c(C(O)CNC(=O)CN)c1 (configuration not stated) [Midodrine hydrochloride] | -4.02 ± 9.3% |
| Cc1nc2n(c(=O)c1CCN1CCC(c3noc4cc(F)ccc34)CC1)CCCC2 [Risperidone] | -6.94 ± 7.8% |
| C[C@H](N)[C@H](O)c1cccc(O)c1 [Metaraminol bitartrate] | -0.507 ± 15% |
| N=C(NCCCCCCNC(=N)NC(=N)Nc1ccc(Cl)cc1)NC(=N)Nc1ccc(Cl)cc1 [Chlorhexidine] | 57.6 ± 4.2% |
| O=C(OCC(O)CO)c1ccccc1Nc1ccnc2cc(Cl)ccc12 (configuration not stated) [Glafenine hydrochloride] | 3.73 ± 17% |
| NC1CCN(c2nc3c(cc2F)c(=O)c(C(=O)O)cn3-c2ccc(F)cc2F)C1 (configuration not stated) [Tosufloxacin hydrochloride] | 99.38 ± 0.74% |
| CC(=O)CCCCn1c(=O)c2c(ncn2C)n(C)c1=O [Pentoxifylline] | 2.73 ± 3.2% |

system: Klebsiella pneumoniae KPC-119; assay: percent growth inhibition of drug + antibiotic vs DMSO control; higher = more growth inhibition; conditions: antibiotic (0.125x MIC): colistin; 7 µM

| SMILES | percent growth inhibition |
| --- | --- |
| Oc1c(I)cc(Cl)c2cccnc12 [Clioquinol] | 47.2 ± 5.2% |
| COc1cc(C)nc(-n2nc(C)cc2OC)n1 [Epirizole] | 55.5 ± 7.9% |
| CCn1cc(C(=O)O)c(=O)c2cc(F)c(N3CCNCC3)nc21 [Enoxacin] | 13.6 ± 6.1% |
| COC(=O)N/N=C/c1c[n+]([O-])c2ccccc2[n+]1[O-] [Carbadox] | 34.1 ± 0.81% |
| CC1COc2c(N3CCN(C)CC3)c(F)cc3c(=O)c(C(=O)O)cn1c23 (configuration not stated) [Ofloxacin] | 98.02 ± 0.8% |
| C=CC1=C(C(=O)O)N2C(=O)[C@@H](NC(=O)/C(=N\OCC(=O)O)c3csc(N)n3)[C@H]2SC1 [Cefixime] | 9.79 ± 12% |
| NCC[C@H](O)C(=O)N[C@@H]1C[C@H](N)[C@@H](O[C@H]2O[C@H](CN)[C@@H](O)[C@H](O)[C@H]2O)[C@H](O)[C@H]1O[C@H]1O[C@H](CO)[C@@H](O)[C@H](N)[C@H]1O [Amikacin hydrate] | 38.9 ± 2.6% |
| CC1CCc2cc(F)cc3c(=O)c(C(=O)O)cn1c23 (configuration not stated) [Flumequine] | 88.42 ± 0.76% |
| C[C@@H]1CN(c2c(F)c(N)c3c(=O)c(C(=O)O)cn(C4CC4)c3c2F)C[C@H](C)N1 [Sparfloxacin] | 99.4 ± 0.42% |
| CCCCCCCCNC(C)C(O)c1ccc(SC(C)C)cc1 (configuration not stated) [Suloctidil] | 3.9 ± 5.4% |
| O=C1NCN(c2ccccc2)C12CCN(CCCC(c1ccc(F)cc1)c1ccc(F)cc1)CC2 [Fluspirilen] | 4.99 ± 4% |
| CCCCC(CC)CNC(=N)NC(=N)NCCCCCCNC(=N)NC(=N)NCC(CC)CCCC (configuration not stated) [Alexidine dihydrochloride] | 98.02 ± 0.96% |

same assay, conditions: antibiotic (0.125x MIC): colistin; 20 µM

| SMILES | percent growth inhibition |
| --- | --- |
| Oc1c(I)cc(Cl)c2cccnc12 [Clioquinol] | 98.97 ± 0.28% |
| COc1cc(C)nc(-n2nc(C)cc2OC)n1 [Epirizole] | -4.39 ± 3.8% |
| CCn1cc(C(=O)O)c(=O)c2cc(F)c(N3CCNCC3)nc21 [Enoxacin] | 97.72 ± 0.24% |
| COC(=O)N/N=C/c1c[n+]([O-])c2ccccc2[n+]1[O-] [Carbadox] | 87.5 ± 11% |
| CC1COc2c(N3CCN(C)CC3)c(F)cc3c(=O)c(C(=O)O)cn1c23 (configuration not stated) [Ofloxacin] | 97.8 ± 1.4% |
| C=CC1=C(C(=O)O)N2C(=O)[C@@H](NC(=O)/C(=N\OCC(=O)O)c3csc(N)n3)[C@H]2SC1 [Cefixime] | 97.8 ± 1.9% |
| NCC[C@H](O)C(=O)N[C@@H]1C[C@H](N)[C@@H](O[C@H]2O[C@H](CN)[C@@H](O)[C@H](O)[C@H]2O)[C@H](O)[C@H]1O[C@H]1O[C@H](CO)[C@@H](O)[C@H](N)[C@H]1O [Amikacin hydrate] | 92.29 ± 0.57% |
| CC1CCc2cc(F)cc3c(=O)c(C(=O)O)cn1c23 (configuration not stated) [Flumequine] | 95.6 ± 2.3% |
| C[C@@H]1CN(c2c(F)c(N)c3c(=O)c(C(=O)O)cn(C4CC4)c3c2F)C[C@H](C)N1 [Sparfloxacin] | 99.2 ± 0.83% |
| CCCCCCCCNC(C)C(O)c1ccc(SC(C)C)cc1 (configuration not stated) [Suloctidil] | 94.63 ± 0.84% |
| O=C1NCN(c2ccccc2)C12CCN(CCCC(c1ccc(F)cc1)c1ccc(F)cc1)CC2 [Fluspirilen] | 96.4 ± 1.1% |
| CCCCC(CC)CNC(=N)NC(=N)NCCCCCCNC(=N)NC(=N)NCC(CC)CCCC (configuration not stated) [Alexidine dihydrochloride] | 94.8 ± 1.6% |

same assay, conditions: antibiotic (0.125x MIC): gentamicin; 7 µM

| SMILES | percent growth inhibition |
| --- | --- |
| CCn1cc(C(=O)O)c(=O)c2cc(F)c(N3CCNCC3)nc21 [Enoxacin] | -1.06 ± 6.9% |
| COC(=O)N/N=C/c1c[n+]([O-])c2ccccc2[n+]1[O-] [Carbadox] | 15.7 ± 0.29% |
| CC1COc2c(N3CCN(C)CC3)c(F)cc3c(=O)c(C(=O)O)cn1c23 (configuration not stated) [Ofloxacin] | 99.97 ± 0.11% |
| C/C(=C\C(=O)OCCCCCCCCC(=O)O)C[C@@H]1OC[C@H](C[C@@H]2O[C@H]2[C@@H](C)[C@H](C)O)[C@@H](O)[C@H]1O [Mupirocin] | 16.2 ± 3.3% |
| C=CC1=C(C(=O)O)N2C(=O)[C@@H](NC(=O)/C(=N\OCC(=O)O)c3csc(N)n3)[C@H]2SC1 [Cefixime] | 29.8 ± 2% |
| NCC[C@H](O)C(=O)N[C@@H]1C[C@H](N)[C@@H](O[C@H]2O[C@H](CN)[C@@H](O)[C@H](O)[C@H]2O)[C@H](O)[C@H]1O[C@H]1O[C@H](CO)[C@@H](O)[C@H](N)[C@H]1O [Amikacin hydrate] | 30.1 ± 9.4% |
| CO/N=C(\C(=O)N[C@@H]1C(=O)N2C(C(=O)O)=C(C[N+]3(C)CCCC3)CS[C@H]12)c1csc(N)n1 [Cefepime hydrochloride] | 37.1 ± 3.7% |
| CCCCC(CC)CNC(=N)NC(=N)NCCCCCCNC(=N)NC(=N)NCC(CC)CCCC (configuration not stated) [Alexidine dihydrochloride] | 99.857 ± 0.088% |
